Reference: the supplement of paper PMC7366291
Where a name gives a salt, the structure may show the parent alone. ± gives the standard deviation or the standard deviation of the averaged measurements.

Key:
Details in all cases: 25 µM; exposure: 24-48 hpf
[1] = system: Danio rerio Tg(wt1b:EGFP) embryo, pronephros; test: glomerular separation, fold change vs DMSO control; higher = glomeruli further apart (abnormal)
Outline: (§1)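 Dechorionated Tg(wt1b:EGFP) zebrafish embryos were incubated at 28.5°C from 24 to 48 hpf with 25 μM compound in HEPES-buffered E3 containing 0.5% DMSO and 0.003% PTU. Distances and angles between 16 manually set points on maximum projections of dorsal pronephros images were measured in Fiji, with values over 2 SD from the feature mean excluded. Each feature is a fold change relative to the mean of same-day DMSO-treated embryos.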

[2] = system: Danio rerio Tg(wt1b:EGFP) embryo, pronephros; test: glomerular width (mean of left and right), fold change vs DMSO control; higher = wider glomerulus
Outline: as §1

[3] = system: Danio rerio Tg(wt1b:EGFP) embryo, pronephros; test: fraction of imaged embryos annotated as normal kidney; higher = less nephrotoxic; extreme values may be limits of the assay
Outline: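 Tricaine-anaesthetised Tg(wt1b:EGFP) zebrafish larvae were oriented dorsally in agarose-filled 96-well plates, and their pronephroi were recorded by widefield fluorescence at 470 nm in 10 z-slices. Before this, the dechorionated embryos had been exposed in 12-well plates to 25 μM compound in 0.5% DMSO and 5 mM HEPES-buffered E3 with 0.003% PTU, from 24 to 48 hpf at 28.5°C. Maximum projections were annotated manually for each embryo, and the read-out is the fraction per treatment classed as normal kidney.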

[4] = system: Danio rerio Tg(wt1b:EGFP) embryo, pronephros; test: pronephric angle neck segment to proximal convoluted tubule (mean of left and right), fold change vs DMSO control; higher = larger pronephric angle
Outline: as §1

Structure (SMILES) | glomerular separation [1] | glomerular width [2] | fraction of imaged embryos annotated as normal kidney [3] | pronephric angle neck segment [4]
NS(=O)(=O)Cc1noc2ccccc12 [Zonisamide] | 0.805 ± 0.15 | 1 ± 0.059 | 0.917 | 1.02 ± 0.017
NS(=O)(=O)c1cc2c(cc1Cl)NCNS2(=O)=O [Hydrochlorothiazide] | 1.03 ± 0.25 | 0.972 ± 0.024 | 0.833 | 0.937 ± 0.013
CC(C)NCC(O)c1ccc(O)c(O)c1 (single isomer, unassigned; (+)) [(+)-Isoproterenol (+)-bitartrate salt] | 1.57 ± 0.7 | 1.03 ± 0.023 | 0.833 | 1 ± 0.015
CCC(C)(C)c1ccc(CC(C)CN2C[C@@H](C)O[C@@H](C)C2)cc1 (stereo partly drawn) [Amorolfine hydrochloride] | 0.874 ± 0.48 | 0.987 ± 0.017 | 0.917 | 0.983 ± 0.05
CN(C)CC/C=C1\c2ccccc2CSc2ccccc21 [Dosulepin hydrochloride] | 1.15 ± 0.25 | 0.981 ± 0.048 | 0.833 | 0.995 ± 0.03
C#CCN(C)Cc1ccccc1 [Pargyline hydrochloride] | 1.04 ± 0.29 | 1.09 ± 0.052 | 0.833 | 0.95 ± 0.015
NC(=O)c1cccnc1 [Nicotinamide] | 1 ± 0.22 | 1.022 ± 0.0032 | 0.909 | 0.985 ± 0.059
C#C[C@]1(O)CC[C@H]2[C@@H]3CCc4cc(OC)ccc4[C@H]3CC[C@@]21C [Ethynylestradiol 3-methyl ether] | 0.896 ± 0.42 | 1.038 ± 0.0014 | 0.833 | 1.03 ± 0.013
CC(=O)[C@@]12O[C@](C)(c3ccccc3)O[C@@H]1C[C@H]1[C@@H]3CCC4=CC(=O)CC[C@]4(C)[C@H]3CC[C@@]12C [Algestone acetophenide] | 1.76 ± 0.84 | 1.05 ± 0.047 | 0.5 | 1.02 ± 0.048
CCC(=O)O[C@]1(C(=O)SCF)[C@H](C)C[C@H]2[C@@H]3C[C@H](F)C4=CC(=O)C=C[C@]4(C)[C@@]3(F)[C@@H](O)C[C@@]21C [Fluticasone propionate] | 1.84 ± 0.75 | 1.27 ± 0.021 | 0.0833 | 1.04 ± 0.079
CCC(=O)OCC(=O)[C@@]1(OC(=O)CC)[C@H](C)C[C@H]2[C@H]3[C@H]([C@@H](O)C[C@@]21C)[C@@]1(C)C=CC(=O)C=C1C[C@H]3Cl [Alclometasone dipropionate] | 1.33 ± 0.61 | 1.23 ± 0.026 | 0.333 | 1.0427 ± 2.1e-05
CC(C)Cc1ccc([C@H](C)C(=O)O)cc1 [S-(+)-ibuprofen] | 4.34 ± 2.3 | 0.59 ± 0.021 | 0 | 1.61 ± 0.035
Cc1ccc(S(=O)(=O)NC(=O)NN2CCCCCC2)cc1 [Tolazamide] | 0.828 ± 0.19 | 0.948 ± 0.015 | 0.917 | 0.972 ± 0.023
COc1cc(N)c(Cl)cc1C(=O)NC1CCN(CCCOc2ccc(F)cc2)CC1OC (stereo not drawn) [Cisapride] | 1.09 ± 0.39 | 1.066 ± 0.0076 | 0.583 | 0.992 ± 0.071
O=C1CCC(N2C(=O)c3ccccc3C2=O)C(=O)N1 (stereo not drawn) [Thalidomide] | 0.439 ± 0.097 | 1.21 ± 0.078 | 0.917 | 0.748 ± 0.037
CC[N+](C)(CC)CCC[n+]1c(-c2ccccc2)c2cc(N)ccc2c2ccc(N)cc21 [Propidium iodide] | 0.946 ± 0.41 | 1.16 ± 0.087 | 0.727 | 0.959 ± 0.036
Cc1cc(C)nc(NS(=O)(=O)c2ccc(N)cc2)n1 [Sulfamethazine sodium salt] | 1.11 ± 0.43 | 1.08 ± 0.048 | 0.917 | 1.01 ± 0.031
CCCc1ncc(C[n+]2ccccc2C)c(N)n1 [Amprolium hydrochloride] | 1.14 ± 0.19 | 0.936 ± 0.042 | 1 | 1 ± 0.018
Cc1ccc(C(=O)c2ccc(CC(=O)O)n2C)cc1 [Tolmetin sodium salt dihydrate] | 1.55 ± 0.69 | 1.006 ± 0.0038 | 0.333 | 1 ± 0.075

Structure (SMILES) | glomerular separation [1] | glomerular width [2] | fraction of imaged embryos annotated as normal kidney [3] | pronephric angle neck segment [4]
CCCN[C@H]1CCc2nc(N)sc2C1 [Pramipexole dihydrochloride] | 0.857 ± 0.44 | 1.03 ± 0.049 | 0.833 | 1.01 ± 0.046
CC(C)OC(=O)CCC/C=C\C[C@@H]1[C@@H](CC[C@@H](O)CCc2ccccc2)[C@H](O)C[C@@H]1O [Latanoprost] | 1.02 ± 0.44 | 1.05 ± 0.014 | 0.833 | 1.02 ± 0.013
NCCNCCNCCNCCN [Tetraethylenepentamine pentahydrochloride] | 0.956 ± 0.33 | 1.08 ± 0.041 | 0.75 | 1.02 ± 0.049
NCCc1cc[nH]n1 [Betazole hydrochloride] | 1.28 ± 0.54 | 0.9705 ± 0.0028 | 0.917 | 1.05 ± 0.012
COC(=O)Nc1nc2ccc(SC(C)C)cc2[nH]1 [Methiazole] | 3.98 ± 1.2 | 0.49428 ± 0.00044 | 0 | 1.95 ± 0.046
CN[C@@H]1[C@H](O)[C@H](NC)[C@H]2O[C@@]3(O)C(=O)C[C@@H](C)O[C@H]3O[C@@H]2[C@H]1O [Spectinomycin dihydrochloride] | 0.786 ± 0.48 | 1.07 ± 0.021 | 0.909 | 0.9719 ± 0.0052
CCC1NC(=O)c2cc(S(N)(=O)=O)c(Cl)cc2N1 (stereo not drawn) [Quinethazone] | 0.951 ± 0.37 | 1.05 ± 0.063 | 0.909 | 1.04 ± 0.027
O=C1NCCN1CCN1CCC(c2cn(-c3ccc(F)cc3)c3ccc(Cl)cc23)CC1 [Sertindole] | 1.45 ± 0.59 | 1.08 ± 0.022 | 0.833 | 0.949 ± 0.071
CC(=O)Oc1cccc2c1C(=O)c1c(OC(C)=O)cc(C(=O)O)cc1C2=O [Diacerein] | 0.691 ± 0.2 | 1.1 ± 0.046 | 0.833 | 1.02 ± 0.021
O=C(O)CNC(=O)C(CS)Cc1ccccc1 (stereo not drawn) [Thiorphan] | 0.84 ± 0.35 | 1.04 ± 0.036 | 0.75 | 0.994 ± 0.017
O=P(O)(O)C(O)(Cn1ccnc1)P(=O)(O)O [Zoledronic acid hydrate] | 1.2 ± 0.37 | 1.04 ± 0.015 | 1 | 0.989 ± 0.0085
CCCc1nc(C)c2c(=O)nc(-c3cc(S(=O)(=O)N4CCN(CC)CC4)ccc3OCC)[nH]n12 [Vardenafil] | 1.24 ± 0.46 | 1.02 ± 0.021 | 0.667 | 0.981 ± 0.041
O=C(O)c1ccccc1C(=O)Nc1ccc(S(=O)(=O)Nc2nccs2)cc1 [Phthalylsulfathiazole] | 0.926 ± 0.31 | 1.02 ± 0.015 | 0.833 | 0.943 ± 0.071
Cc1cc(N)c2ccccc2[n+]1CCCCCCCCCC[n+]1c(C)cc(N)c2ccccc21 [Dequalinium dichloride] | 1 ± 0.33 | 1.02 ± 0.021 | 0.75 | 0.9864 ± 0.0034
CCOC(=O)C1=C(COCCN)NC(C)=C(C(=O)OC)C1c1ccccc1Cl (stereo not drawn) [Amlodipine] | 0.923 ± 0.2 | 1.03 ± 0.085 | 1 | 0.983 ± 0.029
COc1ccc2[nH]c([S+]([O-])Cc3ncc(C)c(OC)c3C)nc2c1 (stereo not drawn) [Omeprazole] | 1.15 ± 0.38 | 0.935 ± 0.073 | 0.667 | 1.1759 ± 0.00043
Cc1ncc([N+](=O)[O-])n1CC(C)O (stereo not drawn) [Secnidazole] | 0.775 ± 0.29 | 0.9842 ± 0.0045 | 0.833 | 0.9777 ± 0.0024
Nc1ccn([C@@H]2O[C@H](CO)[C@@H](O)C2(F)F)c(=O)n1 [Gemcitabine] | 0.851 ± 0.34 | 0.99 ± 0.053 | 0.917 | 1.03 ± 0.039
COc1cc2nc(N3CCN(C(=O)C4COc5ccccc5O4)CC3)nc(N)c2cc1OC (stereo not drawn) [Doxazosin mesylate] | 0.958 ± 0.6 | 0.965 ± 0.026 | 1 | 1.007 ± 0.003

Structure (SMILES) | glomerular separation [1] | glomerular width [2] | fraction of imaged embryos annotated as normal kidney [3] | pronephric angle neck segment [4]
Cc1scc2c1N(C(=O)CN1CCN(C)CC1)c1ccccc1NC2=O [Telenzepine dihydrochloride] | 0.967 ± 0.17 | 0.937 ± 0.032 | 1 | 0.963 ± 0.01
CCc1cc(C(N)=S)ccn1 [Ethionamide] | 0.955 ± 0.39 | 0.97628 ± 0.00041 | 0.75 | 0.96 ± 0.039
CCOc1ccc2ccccc2c1C(=O)N[C@@H]1C(=O)N2[C@@H]1SC(C)(C)[C@@H]2C(=O)O [Nafcillin sodium salt monohydrate] | 0.868 ± 0.32 | 0.941 ± 0.019 | 0.833 | 1.041 ± 0.0022
CN(C)CCCN1c2ccccc2Sc2ccccc21 [Promazine hydrochloride] | 1.25 ± 0.35 | 1.044 ± 0.0041 | 0.75 | 0.962 ± 0.047
CC1COc2c(N3CCN(C)CC3)c(F)cc3c(=O)c(C(=O)O)cn1c23 (stereo not drawn) [Ofloxacin] | 1.32 ± 0.67 | 1.043 ± 0.0041 | 0.833 | 1.06 ± 0.038
O=C1CN(/N=C/c2ccc(-c3ccc([N+](=O)[O-])cc3)o2)C(=O)N1 [Dantrolene sodium salt] | 1.46 ± 0.66 | 0.974 ± 0.084 | 0.833 | 1.02 ± 0.016
CC(N/C(=N\C#N)Nc1ccncc1)C(C)(C)C (stereo not drawn) [Pinacidil] | 0.881 ± 0.21 | 1.05 ± 0.1 | 0.727 | 1.01 ± 0.036
O=C1c2cccc3c2[C@H](CCC3)CN1[C@@H]1CN2CCC1CC2 [Palonosetron hydrochloride] | 1.08 ± 0.37 | 0.975 ± 0.023 | 0.667 | 1 ± 0.038
Cc1cc(O)c(C(=O)N[C@@H](C(=O)N[C@@H]2C(=O)N3C(C(=O)O)=C(CSc4nnnn4C)CS[C@H]23)c2ccc(O)cc2)cn1 [Cefpiramide] | 1.22 ± 0.39 | 0.985 ± 0.089 | 0.833 | 0.9442 ± 0.0043
Cc1ccnc(NS(=O)(=O)c2ccc(N)cc2)n1 [Sulfamerazine] | 0.775 ± 0.22 | 1.03 ± 0.011 | 0.909 | 0.974 ± 0.085
CC(=O)N(O)CCCCCNC(=O)CCC(=O)N(O)CCCCCNC(=O)CCC(=O)N(O)CCCCCN [Deferoxamine mesylate] | 0.888 ± 0.3 | 1.02 ± 0.042 | 0.917 | 1.01 ± 0.018
CN(C)CCCN1c2ccccc2CCc2ccccc21 [Imipramine hydrochloride] | 0.946 ± 0.39 | 1.02 ± 0.14 | 0.75 | 0.996 ± 0.041
c1ccc2c(CC3=NCCN3)cccc2c1 [Naphazoline hydrochloride] | 1.17 ± 0.54 | 1 ± 0.0079 | 1 | 1.006 ± 0.0059
CC1CCc2c(N3CCC(O)CC3)c(F)cc3c(=O)c(C(=O)O)cn1c23 (stereo not drawn) [Nadifloxacin] | 1.13 ± 0.33 | 1.01 ± 0.031 | 0.917 | 1.04 ± 0.029
C[C@@](Cc1ccc(O)c(O)c1)(NN)C(=O)O [Carbidopa] | 1.24 ± 0.38 | 1.0027 ± 0.00014 | 0.833 | 1.047 ± 0.0029
CCn1cc(C(=O)O)c(=O)c2cc(F)c(N3CCNCC3)cc21 [Norfloxacin] | 0.828 ± 0.22 | 1.05 ± 0.037 | 1 | 0.9433 ± 0.0086
CC(C(O)c1ccc(O)cc1)N1CCC(Cc2ccccc2)CC1 (stereo not drawn) [Ifenprodil tartrate] | 0.712 ± 0.33 | 1.04 ± 0.024 | 1 | 0.942 ± 0.089
CC(CN(C)C)CN1c2ccccc2CCc2ccccc21 (stereo not drawn) [Trimipramine maleate salt] | 0.996 ± 0.29 | 1.06 ± 0.087 | 0.833 | 0.972 ± 0.048
CC(=O)OCC(=O)[C@@]1(O)[C@H](C)C[C@H]2[C@@H]3CCC4=CC(=O)C=C[C@]4(C)[C@@]3(F)[C@@H](O)C[C@@]21C [Dexamethasone acetate] | 1 ± 0.25 | 1.252 ± 0.0072 | 1 | 1.02 ± 0.034
